LmPK inhibitor – inhibitors of Leishmania mexicana pyruvate kinase | purified LmPK, Kinase-Glo ATP luminescence, 1 h | Potency, µM (titrated, usually from 57.5 µM), for the others: top-dose activity change, negative = inhibition, actives largely listed as inhibitors | 0.37% of 290,000 active | Q27686 | AID 1721; also: potency is read from the fitted curve at half-maximal effect; % is scaled to controls: 0 for no effect and ±100 for the full control effect
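Purified LmPK (0.1 nM) with 0.5 mM PEP and 0.1 mM ADP in imidazole buffer pH 7.2 with MgCl2/KCl, 1 h at room temperature. ATP formed was read by luciferase luminescence and normalized to no-enzyme and uninhibited controls.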
Shiga toxin inh – inhibitors of Shiga toxin in Vero cells; Vero cells, Shiga toxin protein synthesis inhibition reporter; inhibition, % at 38.7 µM; 9.2% of 290,000 active; in the data active = inhibition mostly above about 28%, no sharp cut-off; inactive = mostly below about 43%; also: 0% is about no effect
FBPA Giardia inh – inhibitors of Giardia lamblia fructose-1,6-bisphosphate aldolase; A8B2U2; purified Giardia FBPA; Potency, µM (doses to about 59.6 µM), for inactives: at the top dose activity, negative = inhibition, hits mostly inhibitors; 0.71% of 290,000 active; AID 2451; also: potency is read from the fitted curve at half-maximal effect; % is scaled to controls: 0 for no effect and ±100 for the full control effect; nearly all actives have a fitted effect of over 55% in size
Target sequence (A8B2U2 whole entry, looked up): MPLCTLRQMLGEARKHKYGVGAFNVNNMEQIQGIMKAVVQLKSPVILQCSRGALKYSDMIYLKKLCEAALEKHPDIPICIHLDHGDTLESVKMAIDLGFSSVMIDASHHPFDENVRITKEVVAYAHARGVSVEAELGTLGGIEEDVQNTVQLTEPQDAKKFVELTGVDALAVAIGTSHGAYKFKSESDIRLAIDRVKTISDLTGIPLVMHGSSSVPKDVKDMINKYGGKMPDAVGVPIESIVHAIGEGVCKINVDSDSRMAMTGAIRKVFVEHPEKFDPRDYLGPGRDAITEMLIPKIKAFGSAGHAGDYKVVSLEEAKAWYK
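Giardia FBPA (40 nM reagent) was preincubated 10 min at RT with compound (up to 57.5 uM final), then substrate plus GAPDH/TPI/NAD/arsenate coupling system with diaphorase/resazurin was added; resorufin fluorescence (525/598 nm) was read after 20 min.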
Cycloheximide cs – affects cycloheximide protein synthesis inhibition readout, counter-screen; cell reporter, cycloheximide protein synthesis inhibition counterscreen; max response, %; 12% of 300,000 active; in the data active = max response mostly above about 13%, no sharp cut-off; inactive = mostly below about 14%; also: read at 38.3 µM for the half of the compounds with a filed dose; 0% is about no effect
RE007 growth inh – less growth of the S. pombe RE007 Vpr strain. S. pombe RE007 Vpr strain, BacTiter-Glo ATP luminescence, 24 h. Potency, µM (highest dose often 92.2 µM), for the others: top-dose activity change, negative = less growth, hits mostly inhibitors. 0.21% of 360,000 active; active = well fitted falling curve with a large enough effect; inconclusive = small, poorly fitted or top-dose-only effect; inactive = no such curve, though single readings can be large or run the other way; also: potency is read from the fitted curve at half-maximal effect; % is scaled to controls: 0 for no effect and ±100 for the full control effect; nearly all actives have a fitted effect of over 50% in size
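Fission yeast RE007 carrying one integrated HIV-1 vpr copy, seeded at OD 0.01 in PMG+AL medium with 23 nL pinned compound. Grown 24 h at 30 degrees; viability read by BacTiter-Glo luminescence after 5 min.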
Tb PYK inh – blocks Trypanosoma brucei pyruvate kinase; TbPYK enzyme, Kinase-Glo Plus ATP luminescence, 45 min; Potency, µM (titrated, usually from 76.8 µM), without a hit: top-dose activity, negative = inhibition, hits mostly inhibitors; 0.12% of 410,000 active; Q57TT1; also: potency is read from the fitted curve at half-maximal effect; % is scaled to controls: 0 for no effect and ±100 for the full control effect; nearly all actives have a fitted effect of over 50% in size
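Screened from lowest to highest concentration, compounds were pinned into TbPYK/substrate mixtures, and ADP (130 uM final) was added. Plates sat at room temperature for 45 min prior to Kinase-Glo Plus detection by luminescence.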
The depositor's hits bear a star; [ ] = remark or other dose. Only a selection was taken, and hits are over-represented in it overall. Unless noted, calls follow the shape of the dose curve; as a rule, active = well fitted curve in the direction sought with a large enough effect; inconclusive = small, poorly fitted or top-dose-only effect, or another doubt; inactive = no such curve, though single readings can be large; an effect the other way counts as inactive or inconclusive.

CC1CN(C(=O)Nc2ccc3c(c2)OCCO3)CC(C)O1 (stereo not given) was read as LmPK inhibitor -2.5%, Shiga toxin inh 7.6, FBPA Giardia inh -7.6%, Cycloheximide cs 17.9, RE007 growth inh 17.0% and Tb PYK inh 1.5%.
O=C(c1cc2c(=O)n3ccccc3nc2s1)N1CCc2ccccc2C1 was read as LmPK inhibitor 2.9%, Shiga toxin inh 13.2, FBPA Giardia inh inconclusive and Cycloheximide cs 11.3*.
For CC(C)(CC(=O)O)CC(=O)N1CCCN(c2nc3ccc(Cl)cc3s2)CC1 the results were LmPK inhibitor 2.5%, Shiga toxin inh 67.3*, FBPA Giardia inh 7.0%, Cycloheximide cs 16.2*, RE007 growth inh 10.7% and Tb PYK inh -2.5%.
For O=C(O)c1ccccc1Nc1ccc(CCc2ccc(Cl)c(Cl)c2)cc1 the results were Shiga toxin inh 26.7*, FBPA Giardia inh inconclusive and Cycloheximide cs 15.5*.
O=c1oc2c(CN3CCOCC3)c(O)ccc2c2ccccc12 was read as LmPK inhibitor 0.3%, Shiga toxin inh 47.0, FBPA Giardia inh -5.1%, Cycloheximide cs 44.4*, RE007 growth inh -0.6% and Tb PYK inh 1.4%.
For CC(Cc1ccsc1)NC(=O)CCc1nnc(CCc2ccccc2)o1 (stereo not given) the results were LmPK inhibitor -0.5%, Shiga toxin inh -2.0, FBPA Giardia inh -0.1%, Cycloheximide cs 0.6, RE007 growth inh -18.8% and Tb PYK inh -3.6%.
For Cc1ccc(OCC(=O)N2CCCCCCC2)cc1 the results were LmPK inhibitor 1.4%, Shiga toxin inh 60.9, FBPA Giardia inh -7.1%, Cycloheximide cs 15.9*, RE007 growth inh 10.8% and Tb PYK inh 4.5%.
`CCOc1ccc(OCC)c(NC(=O)C2CCN(S(=O)(=O)c3ccc(Br)s3)CC2)c1` gave Tb PYK inh 1.4%.
`COc1cc(C(=O)N=c2sc3c(C)ccc(OC)c3n2C)cc(OC)c1OC` gave LmPK inhibitor 4.1%, Shiga toxin inh 39.1, FBPA Giardia inh 0.7%, Cycloheximide cs 13.0, RE007 growth inh -4.4% and Tb PYK inh 2.0%.
CCOc1ccc(CNC(=S)NCc2ccc(OCC)cc2)cc1 was read as LmPK inhibitor -2.9%, Shiga toxin inh 9.1, FBPA Giardia inh 4.8%, Cycloheximide cs 11.4*, RE007 growth inh 0.5% and Tb PYK inh -2.5%.
`CCN(CC1CCCO1)C(=O)CCc1nnc(CCc2ccc(OC)cc2)o1` (stereo not given) gave LmPK inhibitor -7.4%, Shiga toxin inh 48.1*, FBPA Giardia inh 0.4%, Cycloheximide cs 25.4*, RE007 growth inh -18.3% and Tb PYK inh 12.8%.
`COc1ccc(Cn2ccnc2SCC(=O)Nc2cc(C(F)(F)F)ccc2Cl)cc1` gave Tb PYK inh -2.1%.
Screening O=C(COc1ccc(Br)cc1CO)Nc1ccccc1 returned LmPK inhibitor -3.0%, Shiga toxin inh 159.2, FBPA Giardia inh -0.2%, Cycloheximide cs 26.7*, RE007 growth inh -20.9% and Tb PYK inh -12.1%.
Screening CC(=O)Nc1ccc(OCc2ccc3c(c2)OCO3)cc1 returned LmPK inhibitor -12.9%, Shiga toxin inh 166.6*, FBPA Giardia inh -2.4%, Cycloheximide cs 46.4*, RE007 growth inh -3.7% and Tb PYK inh -13.4%.
`CCNC(=O)NCCCOc1cccc(CN2CCCCC2)c1` gave Tb PYK inh -4.4%.
Screening O=C(Nc1ccc(F)cc1)C1CCN(S(=O)(=O)c2ccc3c(c2)CCCN3C(=O)C2CCC2)CC1 returned Tb PYK inh -0.3%.
For c1ccc(-c2nc(-c3ccc(-c4ccon4)s3)no2)cc1 the results were LmPK inhibitor -7.1%, Shiga toxin inh 61.3*, FBPA Giardia inh -0.3%, Cycloheximide cs 33.6*, RE007 growth inh 4.6% and Tb PYK inh -3.9%.
`Cc1cccc(N2CCN(C(=O)C3CCC(=O)N(Cc4ccccc4F)C3)CC2)c1C` (stereo not given) gave LmPK inhibitor -3.1%, Shiga toxin inh 9.3, FBPA Giardia inh 2.8%, Cycloheximide cs 15.0*, RE007 growth inh inconclusive and Tb PYK inh -6.0%.
For COc1ccc(N2CCN(C(=O)c3cccn3-c3nnc(N4CCCC4)s3)CC2)cc1 the results were Tb PYK inh -14.4%[15.4 µM].
For Cc1ccc(-n2ncc3c(N4CCC(C)CC4)ncnc32)cc1C the results were Tb PYK inh -5.0%.
O=C(COC(=O)C1=COCCO1)Nc1ccccc1OC(F)F was read as LmPK inhibitor -1.5%, Shiga toxin inh 20.4, FBPA Giardia inh -0.1%, Cycloheximide cs 5.3, RE007 growth inh 4.1% and Tb PYK inh 1.2%.
Screening CCOC(=O)CNC(=O)c1cc(-c2ccc3c(c2)OCCO3)oc1C returned LmPK inhibitor 1.5%, Shiga toxin inh 63.5*, FBPA Giardia inh 2.9%, Cycloheximide cs 44.3*, RE007 growth inh 30.3% and Tb PYK inh -7.8%.
Screening COc1ncc2nc(C)c(=O)n(CCc3ccccc3)c2n1 returned FBPA Giardia inh 5.4%.
`O=C(O)c1cccc(NC2=C(Cl)C(=O)c3ccccc3C2=O)c1` gave LmPK inhibitor -18.8%, Shiga toxin inh 24.9, FBPA Giardia inh inconclusive, Cycloheximide cs 13.1, RE007 growth inh -8.8% and Tb PYK inh -3.2%.
For Cc1ccccc1N=C1NN=C(c2ccccc2F)CS1 the results were LmPK inhibitor -7.9%, Shiga toxin inh 37.2*, FBPA Giardia inh -6.4%, Cycloheximide cs 48.6*, RE007 growth inh -1.7% and Tb PYK inh -11.1%.
COc1cc(OC)c(C(=O)Nc2cccnc2)cc1OC was read as LmPK inhibitor -6.5%, Shiga toxin inh 19.0, FBPA Giardia inh -3.0%, Cycloheximide cs -2.4, RE007 growth inh -10.8% and Tb PYK inh -14.9%.
For Cc1ccccc1CN1C(=O)c2ccccc2Sc2ccc(C(=O)NC3CCCCC3)cc21 the results were Tb PYK inh -3.5%.
`CC(=O)Nc1ccc(-c2csc(Nc3ccc(S(N)(=O)=O)cc3)n2)cc1` gave LmPK inhibitor 2.4%, Shiga toxin inh -6.7, FBPA Giardia inh 0.2%, Cycloheximide cs 6.3, RE007 growth inh 17.9% and Tb PYK inh 3.5%.
`CCOC(=O)c1c(C)[nH]c(C(=O)N/N=C\c2ccccc2O)c1C` gave LmPK inhibitor -3.2%, Shiga toxin inh 35.1*, FBPA Giardia inh -15.0%, Cycloheximide cs 29.4*, RE007 growth inh -10.3% and Tb PYK inh -2.4%.
O=C(O)c1ccc(Nc2nc(-c3ccccc3)cs2)cc1 was read as LmPK inhibitor 1.1%, Shiga toxin inh 112.3*, FBPA Giardia inh 15.8%, Cycloheximide cs 27.4*, RE007 growth inh 3.6% and Tb PYK inh -6.1%.

Bioassay records as filed in PubChem BioAssay.
